These results are taken from paper PMC9911399, “Two distinct binding modes provide the RNA-binding protein RbFox with extraordinary sequence specificity”.

Residue numbers refer to the chain shown, from its start. Over roughly 16,000 sequences, “ka relative to ugcaugu” has its median near 0.096; the highest 2% begin near 0.35. The sample holds the highest values, similar sequences and a random draw of the others, so the mix is not that of the screen.

B1: UUUUCUG (DNA:RNA)
RNA: GGGAGACCGGAAUUCAGAUUGUCCUUUUCUGUUAAAUCCCGUCGUAGCCACCA
DNA 1: CAATCTGAATTCCGGTCTCCC
DNA 2: TGGTGGCTACGACGGGATT
B2: UCCUCCG (DNA:RNA)
RNA: B1 RNA with U26C, U27C, U30C
DNA 1: CAATCTGAATTCCGGTCTCCC
DNA 2: TGGTGGCTACGACGGGATT
B3: GCCCAGU (DNA:RNA)
RNA: GGGAGACCGGAAUUCAGAUUGUCCGCCCAGUUUAAAUCCCGUCGUAGCCACCA
DNA 1: CAATCTGAATTCCGGTCTCCC
DNA 2: TGGTGGCTACGACGGGATT
B4: GGGUCCG (DNA:RNA)
RNA: B1 RNA with U25G, U26G, U27G, U30C
DNA 1: CAATCTGAATTCCGGTCTCCC
DNA 2: TGGTGGCTACGACGGGATT
B5: GUCGGGG (DNA:RNA)
RNA: B3 RNA with C26U, C28G, A29G, U31G
DNA 1: CAATCTGAATTCCGGTCTCCC
DNA 2: TGGTGGCTACGACGGGATT
B6: GGGGUUG (DNA:RNA)
RNA: B1 RNA with U25G, U26G, U27G, U28G, C29U
DNA 1: CAATCTGAATTCCGGTCTCCC
DNA 2: TGGTGGCTACGACGGGATT
B7: GGGGGGG (DNA:RNA)
RNA: B3 RNA with C26G, C27G, C28G, A29G, U31G
DNA 1: CAATCTGAATTCCGGTCTCCC
DNA 2: TGGTGGCTACGACGGGATT
B8: CGGGGGG (DNA:RNA)
RNA: B3 RNA with G25C, C26G, C27G, C28G, A29G, U31G
DNA 1: CAATCTGAATTCCGGTCTCCC
DNA 2: TGGTGGCTACGACGGGATT
B9: CGGGUUG (DNA:RNA)
RNA: B1 RNA with U25C, U26G, U27G, U28G, C29U
DNA 1: CAATCTGAATTCCGGTCTCCC
DNA 2: TGGTGGCTACGACGGGATT
B10: CGGUUGA (DNA:RNA)
RNA: B3 RNA with G25C, C26G, C27G, C28U, A29U, U31A
DNA 1: CAATCTGAATTCCGGTCTCCC
DNA 2: TGGTGGCTACGACGGGATT
B11: GGGGUCG (DNA:RNA)
RNA: B3 RNA with C26G, C27G, C28G, A29U, G30C, U31G
DNA 1: CAATCTGAATTCCGGTCTCCC
DNA 2: TGGTGGCTACGACGGGATT
B12: CACCGGG (DNA:RNA)
RNA: B3 RNA with G25C, C26A, A29G, U31G
DNA 1: CAATCTGAATTCCGGTCTCCC
DNA 2: TGGTGGCTACGACGGGATT
B13: GGGUUGA (DNA:RNA)
RNA: B3 RNA with C26G, C27G, C28U, A29U, U31A
DNA 1: CAATCTGAATTCCGGTCTCCC
DNA 2: TGGTGGCTACGACGGGATT
B14: CGGGUCG (DNA:RNA)
RNA: B1 RNA with U25C, U26G, U27G, U28G, C29U, U30C
DNA 1: CAATCTGAATTCCGGTCTCCC
DNA 2: TGGTGGCTACGACGGGATT
B15: GGGUUAA (DNA:RNA)
RNA: B3 RNA with C26G, C27G, C28U, A29U, G30A, U31A
DNA 1: CAATCTGAATTCCGGTCTCCC
DNA 2: TGGTGGCTACGACGGGATT
B16: UAAGAGC (DNA:RNA)
RNA: B3 RNA with G25U, C26A, C27A, C28G, U31C
DNA 1: CAATCTGAATTCCGGTCTCCC
DNA 2: TGGTGGCTACGACGGGATT
B17: GACCGCG (DNA:RNA)
RNA: B3 RNA with C26A, A29G, G30C, U31G
DNA 1: CAATCTGAATTCCGGTCTCCC
DNA 2: TGGTGGCTACGACGGGATT
B18: GCACUUC (DNA:RNA)
RNA: B3 RNA with C27A, A29U, G30U, U31C
DNA 1: CAATCTGAATTCCGGTCTCCC
DNA 2: TGGTGGCTACGACGGGATT
B19: UGACGAC (DNA:RNA)
RNA: B3 RNA with G25U, C26G, C27A, A29G, G30A, U31C
DNA 1: CAATCTGAATTCCGGTCTCCC
DNA 2: TGGTGGCTACGACGGGATT
B20: GCCAGGU (DNA:RNA)
RNA: B3 RNA with C28A, A29G
DNA 1: CAATCTGAATTCCGGTCTCCC
DNA 2: TGGTGGCTACGACGGGATT
B21: UAUGCGU (DNA:RNA)
RNA: B1 RNA with U26A, U28G, U30G, G31U
DNA 1: CAATCTGAATTCCGGTCTCCC
DNA 2: TGGTGGCTACGACGGGATT
B22: GAAAGGG (DNA:RNA)
RNA: B3 RNA with C26A, C27A, C28A, A29G, U31G
DNA 1: CAATCTGAATTCCGGTCTCCC
DNA 2: TGGTGGCTACGACGGGATT
B23: GGCACGG (DNA:RNA)
RNA: B3 RNA with C26G, C28A, A29C, U31G
DNA 1: CAATCTGAATTCCGGTCTCCC
DNA 2: TGGTGGCTACGACGGGATT
B24: AUAACAC (DNA:RNA)
RNA: B1 RNA with U25A, U27A, U28A, U30A, G31C
DNA 1: CAATCTGAATTCCGGTCTCCC
DNA 2: TGGTGGCTACGACGGGATT
B25: UUAGACU (DNA:RNA)
RNA: B3 RNA with G25U, C26U, C27A, C28G, G30C
DNA 1: CAATCTGAATTCCGGTCTCCC
DNA 2: TGGTGGCTACGACGGGATT
B26: UCGUAUC (DNA:RNA)
RNA: B1 RNA with U26C, U27G, C29A, G31C
DNA 1: CAATCTGAATTCCGGTCTCCC
DNA 2: TGGTGGCTACGACGGGATT
B27: UCGAAUG (DNA:RNA)
RNA: B1 RNA with U26C, U27G, U28A, C29A
DNA 1: CAATCTGAATTCCGGTCTCCC
DNA 2: TGGTGGCTACGACGGGATT
B28: UCGAAUC (DNA:RNA)
RNA: B3 RNA with G25U, C27G, C28A, G30U, U31C
DNA 1: CAATCTGAATTCCGGTCTCCC
DNA 2: TGGTGGCTACGACGGGATT
B29: UCGAUUG (DNA:RNA)
RNA: B1 RNA with U26C, U27G, U28A, C29U
DNA 1: CAATCTGAATTCCGGTCTCCC
DNA 2: TGGTGGCTACGACGGGATT
B30: UCGAUUC (DNA:RNA)
RNA: B1 RNA with U26C, U27G, U28A, C29U, G31C
DNA 1: CAATCTGAATTCCGGTCTCCC
DNA 2: TGGTGGCTACGACGGGATT
B31: UCGAAAU (DNA:RNA)
RNA: B3 RNA with G25U, C27G, C28A, G30A
DNA 1: CAATCTGAATTCCGGTCTCCC
DNA 2: TGGTGGCTACGACGGGATT

The target of the assay is T1, RBFOX1 RRM RbFoxmut (Fox-RRM*) (Homo sapiens, UniProt Q9NWB1 109-208, R118D;E147R;N151S;E152T).
T1 sequence: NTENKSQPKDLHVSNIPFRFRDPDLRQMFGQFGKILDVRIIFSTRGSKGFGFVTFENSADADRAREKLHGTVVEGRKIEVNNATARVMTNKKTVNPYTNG
In words: EMSA; HiTS-Eq, 1 nM pool, 10 min; buffer printed only for the single-RNA assays: 10 mM Tris pH 7.5, 150 mM NaCl, 3.4 mM EDTA, 0.001% NP-40, 30 C. The conditions noted are these: tags: His6 N-terminal (pET28a); label: 5' 32P. Summed up: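 Purified RbFox RRM, wild type or mutant, was incubated for 10 min in 50 µL with 1 nM of a 5′-radiolabelled RNA pool carrying 7 randomized nucleotides, whose flanks were annealed to DNA oligonucleotides, over a series of increasing protein concentrations. Unbound RNA was resolved on 8% native PAGE, cut out, reverse-transcribed, barcoded by PCR and sequenced on an Illumina HiSeq 2500. Relative association constants were derived from changes in read counts for each RNA species versus the control reaction and normalised to the cognate motif.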
For orientation: A gel shift assay detects complexes by their altered migration in electrophoresis.
In the case of B1, the binding signal is 0.0689 KA relative to UGCAUGU.

For B2, the binding signal is 0.0609 KA relative to UGCAUGU.

With B3, the binding signal was 0.102 KA relative to UGCAUGU.

As to B4, the binding signal is 0.238 KA relative to UGCAUGU.

Consider B5, for which the binding signal is 0.101 KA relative to UGCAUGU.

In the case of B6, the binding signal was 0.609 KA relative to UGCAUGU.

As for B7, the binding signal was 0.0675 KA relative to UGCAUGU.

B8: the binding signal was 0.0805 KA relative to UGCAUGU.

B9: the binding signal is 0.66 KA relative to UGCAUGU.

As to B10, the binding signal is 0.139 KA relative to UGCAUGU.

In the case of B11, the binding signal is 0.357 KA relative to UGCAUGU.

B12: the binding signal was 0.0671 KA relative to UGCAUGU.

Consider B13, for which the binding signal was 0.356 KA relative to UGCAUGU.

Take B14: the binding signal is 0.259 KA relative to UGCAUGU.

As to B15, the binding signal was 0.0954 KA relative to UGCAUGU.

Turning to B16, the binding signal is 0.0654 KA relative to UGCAUGU.

On to B17, for which the binding signal was 0.101 KA relative to UGCAUGU.

Turning to B18, the binding signal is 0.0473 KA relative to UGCAUGU.

Consider B19, for which the binding signal is 0.069 KA relative to UGCAUGU.

As for B20, the binding signal was 0.0955 KA relative to UGCAUGU.

As to B21, the binding signal was 0.108 KA relative to UGCAUGU.

Consider B22, for which the binding signal is 0.0436 KA relative to UGCAUGU.

Turning to B23, the binding signal is 0.149 KA relative to UGCAUGU.

In the case of B24, the binding signal is 0.0733 KA relative to UGCAUGU.

As to B25, the binding signal was 0.0743 KA relative to UGCAUGU.

With B26, the binding signal is 0.192 KA relative to UGCAUGU.

Take B27: the binding signal was 1.31 KA relative to UGCAUGU.

Regarding B28, the binding signal is 0.36 KA relative to UGCAUGU.

Consider B29, for which the binding signal was 0.239 KA relative to UGCAUGU.

B30: the binding signal was 0.115 KA relative to UGCAUGU.

In the case of B31, the binding signal is 0.0789 KA relative to UGCAUGU.
